From PubChem BioAssay AID651610 (Broad Institute, 2012)
In all, about 360,000 compounds went through this assay and about 3,900 (1.1%) were called active. This is one part of a sample in which actives are shown more often than they occur.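 The calls were made as follows: active = mean replicate inhibition score of at least 50 and every replicate individually at or above 50; inconclusive = only one of the two criteria met; inactive = mean below 50 and not all replicates reaching 50.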

Experiment: blockers of JRFL envelope-mediated fusion – HeLa-JRFL effector, CEM21 target cells, luciferase, primary screen (AID 651610);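 also: 0% = plate neutral controls and 100% = maraviroc near 300 nM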
Settings: HeLa-JRFL Env/CEM21 cell fusion, stronger effect = higher value; at 16.7 µM unless noted

inhibition, inactive:
CCC(=O)Nc1ccc2c(c1)OC[C@H](C)N(Cc1ccccc1F)C[C@H](C)[C@@H](OC)CN(C)C2=O 27.1%
CNS(=O)(=O)c1cccc(C(=O)NC2CCCc3ccccc32)c1 (stereo unspecified) 15.1% [at 12.3 µM]
Cc1cc(NC(=O)c2ccco2)c(=O)n(Cc2c(F)cccc2Cl)c1 -1.03% [at 12.3 µM]
CC(=O)Nc1ccc(C(=O)/C=C/c2ccc[nH]2)cc1 3.48% [at 12.3 µM]
Cn1c(SCc2ccc(F)cc2)nnc1-c1ccncc1 8.23% [at 12.3 µM]
COc1ccc(/C=N/N(C)C2=NS(=O)(=O)c3ccccc32)cc1OC 1.34% [at 12.3 µM]
CN(C)C(=O)c1cccc(-c2ccc3n(c2=O)C[C@H]2N[C@@H]3[C@@H](C(=O)NC3CCC3)[C@@H]2CO)c1 4.81%
COc1ccc(S(=O)(=O)Nc2ccc3c(c2)C(=O)N([C@H](C)CO)C[C@@H](C)[C@@H](CN(C)CC2CCCCC2)OCCCC[C@@H](C)O3)cc1 -26.3%
CCS(=O)(=O)Nc1ccc2c(c1)C(=O)N(C)[C@H]1CC[C@H](CC(=O)NCc3ccccc3F)O[C@H]1CO2 -0.764%
C[C@@H]1CN([C@H](C)CO)C(=O)c2cccc(NS(C)(=O)=O)c2O[C@@H]1CN(C)C(=O)Nc1cccc2ccccc12 -1.18%
O=C(NC[C@H]1CC[C@@H]2[C@@H](CN2S(=O)(=O)c2ccccc2F)O1)C1CCCCC1 5.54%
C[C@@H]1CCCCO[C@@H](CN(C)CC2CC2)[C@@H](C)CN([C@H](C)CO)C(=O)c2cc(NC(=O)C3CCCCC3)ccc2O1 19.6%
CN(C)C(=O)C[C@@H]1CC[C@H](NC(=O)NC2CCCC2)[C@H](CO)O1 2.96%
CO[C@@H]1CN(C)C(=O)c2cc(NC(=O)c3ccc(F)cc3)ccc2OC[C@H](C)N(C(=O)CN(C)C)C[C@H]1C 6.25%
C[C@@H]1CCCCO[C@@H](CN(C)C(=O)CCC(F)(F)F)[C@H](C)CN([C@@H](C)CO)C(=O)c2cc(NC(=O)CCCN(C)C)ccc2O1 -15.3%
C[C@H](CO)N1C[C@H](C)[C@H](CN(C)Cc2cccnc2)Oc2ncc(C3=CCCC3)cc2C1=O 0.845%
C[C@H]1CN([C@@H](C)CO)C(=O)Cc2cc(NC(=O)C3CC3)ccc2O[C@@H]1CN(C)C(=O)NC1CCCCC1 2.31%
O=C1C=C(c2cc(C(F)(F)F)cc(C(F)(F)F)c2)C[C@@H](c2ccc3c(c2)OCO3)C1 14.8% [at 12.3 µM]
COc1ccc(C(CNC(=O)c2cccc(NS(=O)(=O)c3ccc(C)c(F)c3)c2)N2CCCC2)cc1 (stereo unspecified) -23.5% [at 12.3 µM]
COc1ccc(C(=O)Nc2cc(S(=O)(=O)N3CCCC3)ccc2Cl)cc1 -8.82% [at 12.3 µM]
CCN1C(=O)[C@@H]2[C@@H](c3ccc(-c4cccc(Cl)c4)cc3)N3CCC[C@@]3(C(=O)OC)[C@@H]2C1=O -3.1% [at 12.3 µM]
COc1ccc(S(=O)(=O)Nc2ccc3c(c2)C(=O)N([C@@H](C)CO)C[C@H](C)[C@@H](CN(C)C(=O)NC(C)C)OCCCC[C@H](C)O3)cc1 1.4%
C[C@@H]1CN([C@@H](C)CO)C(=O)c2cc(NC(=O)Cc3ccccc3)ccc2O[C@@H]1CN(C)S(=O)(=O)c1ccccc1 -22.1%
C[C@H](CO)N1C[C@H](C)[C@@H](CN(C)S(=O)(=O)c2ccccc2)Oc2c(NC(=O)c3ccc(-c4nccs4)cc3)cccc2C1=O -55.7%
C[C@H](CO)N1C[C@H](C)[C@@H](CN(C)CC2CC2)Oc2ccc(NC(=O)Nc3ccccc3)cc2CC1=O -2.58%
CNc1nc(Nc2ccc(C)c(Cl)c2)nc(N)c1[N+](=O)[O-] 17.7% [at 12.3 µM]
CC(C)c1cc(C(=O)NC2CCCCCC2)c2ccccc2n1 30.2% [at 12.3 µM]
C[C@H]1CN([C@@H](C)CO)C(=O)c2cc(NC(=O)NC3CCCCC3)ccc2O[C@@H]1CN(C)S(=O)(=O)c1cccs1 7.17%
Cc1noc(C)c1S(=O)(=O)Nc1ccc2c(c1)CC(=O)N([C@@H](C)CO)C[C@H](C)[C@@H](CN(C)S(=O)(=O)c1cn(C)cn1)O2 -11.7%
COc1ccc(S(=O)(=O)N(C)C[C@@H]2Oc3ccc(NC(=O)Nc4c(C)noc4C)cc3C(=O)N([C@H](C)CO)C[C@@H]2C)cc1 -131% [at 12.3 µM]
COc1ccc(S(=O)(=O)N2CCOCC2)cc1NC(=O)COc1ccccc1 -4.29% [at 12.3 µM]
C[C@H](CO)N1C[C@H](C)[C@H](CN(C)CC2CCCCC2)OCCCC[C@H](C)Oc2ccc(NC(=O)c3ccncc3)cc2C1=O -17.1%
Cc1ccc(NC(=O)NNC(=O)c2sccc2-n2cccc2)cc1 -3.39% [at 12.3 µM]
Cc1cccc(Nc2nc(NCCO)nc(N3CCCC3)n2)c1 -14.8% [at 12.3 µM]
CCC(=O)N[C@H]1C=C[C@@H](CC(=O)NCC2CCCCC2)O[C@H]1CO 4.15%
COc1ccccc1S(=O)(=O)N[C@@H]1CC[C@H](CC(=O)N2CCN(C)CC2)O[C@@H]1CO -0.692%
Cn1c(=O)c2c(nc(NCc3ccccc3)n2CC(N)=O)n(C)c1=O -8.78% [at 12.3 µM]
C#CC(C)(C)NC(=O)CSc1nc2c(c(=O)n(C)c(=O)n2C)n1CCCC -13.9% [at 12.3 µM]
C[C@@H]1CCCCO[C@@H](CN(C)S(=O)(=O)c2cn(C)cn2)[C@@H](C)CN([C@H](C)CO)C(=O)c2cc(NC(=O)c3ccncc3)ccc2O1 26.2%
CCOC(=O)c1c(C)[nH]c(C)c1S(=O)(=O)NCCCc1ccco1 -4.62% [at 12.3 µM]
COC(=O)[C@]12C[C@H](CC(=O)NCCCCc3ccccc3)C(=O)N(Cc3ccc4c(c3)OCO4)C1=C[C@H](C(C)(C)C)O[C@@H]2C -19.5% [at 12.3 µM]
C[C@@H]1CCCCO[C@@H](CN(C)Cc2ccc(C(=O)O)cc2)[C@@H](C)CN([C@@H](C)CO)C(=O)c2cc(NC(=O)Nc3ccc(C(F)(F)F)cc3)ccc2O1 -4.94%
CCCNC(=O)N1[C@@H](C#N)[C@H](c2ccc(-c3ccc(C(=O)N(C)C)cc3)cc2)[C@@H]1CO 26%
C[C@@H]1CN([C@H](C)CO)C(=O)c2cc(NC(=O)Nc3ccccc3)ccc2O[C@H]1CN(C)S(=O)(=O)c1ccc(F)cc1 -5.96%
CC1CCN(C(=O)c2cccc(S(=O)(=O)N3CCCc4ccccc43)c2)CC1 39.9% [at 12.3 µM]
Cc1ccccc1C1CC(c2cccs2)=NN1S(C)(=O)=O (stereo unspecified) -91.6% [at 12.3 µM]
CN1[C@@H]2c3ccc(-c4ccc(F)cc4)c(=O)n3C[C@H]1[C@H](CO)[C@H]2C(=O)NC1CCC1 0.501%
CC(C)NC(=O)N(C)C[C@@H]1OCCCC[C@@H](C)Oc2ccc(NC(=O)c3ccccc3)cc2C(=O)N([C@@H](C)CO)C[C@H]1C -4.61%
CC(C)NC(=O)N(C)C[C@H]1Oc2ccc(NS(=O)(=O)c3cn(C)cn3)cc2CC(=O)N([C@@H](C)CO)C[C@H]1C -7.65%
CCOC(=O)N1CCN(Cc2nc(Cc3cccc(C(F)(F)F)c3)no2)CC1 -3.49% [at 12.3 µM]
COc1ccc(CCNc2ncnc3nc[nH]c23)cc1OC 18% [at 12.3 µM]
C/C=C/c1ccccc1[C@H]1[C@@H](C#N)N(C(=O)Cc2ccccn2)[C@@H]1CO -20.6%
O=C(Nc1ccc(C(F)(F)F)cc1)N[C@@H]1CC[C@@H](CCNC(=O)c2ccccc2F)O[C@H]1CO -1.09%
CCOC(=O)c1[nH]c2ccccc2c1N=C(C)N(CC)CC -0.896% [at 12.3 µM]
CCOC(=O)N1CCN(C(=O)c2nn(-c3ccc(C)cc3)c(=O)c3c2c2ccccc2n3C)CC1 -11% [at 12.3 µM]
COC(=O)C1=C(C(=O)OC)C2C=C(C(C)C)C1C(=O)C2(C)O (stereo unspecified) -16.5% [at 12.3 µM]
CCOC(=O)[C@]12CCCC=C1N(CCC1=CCCCC1)C(=O)[C@H](CC(=O)NCCCOC)C2 20% [at 12.3 µM]
CCC(C)N1C(=S)SC(C)(C)C1N(O)C(=O)NC1CCCCC1 (stereo unspecified) 16.9% [at 12.3 µM]
COc1ccc(C(O)c2nc(-c3ccc4c(c3)OCO4)cs2)cc1 (stereo unspecified) -6.46% [at 12.3 µM]
CC(C)C(C)NC(=O)COc1nc2ccccc2nc1N(C)C1CCCCC1 (stereo unspecified) 17.4% [at 12.3 µM]
CCN(C[C@H]1N[C@@](CC)(C(=O)OC)[C@H]2C(=O)N(Cc3ccccc3)C(=O)[C@@H]12)S(=O)(=O)c1ccccc1 42% [at 12.3 µM]

inhibition, active:
Cc1cc(C)c(CN2CCN(C(=O)Cn3ccc(NC(=O)OCc4ccccc4)nc3=O)CC2)c(C)c1 72.2% [at 12.3 µM]
Cc1ccc(-n2c(O)c(C=Nc3ccc(S(=O)(=O)Nc4ncccn4)cc3)c3ccccc3c2=O)cc1C 65% [at 12.3 µM]
CC1=C(C(=O)N(C(C)C)C(C)C)CC(CC(=O)NCC2CCCCC2)C(=O)N1Cc1ccccc1 (stereo unspecified) 61.4% [at 12.3 µM]
CCOC(=O)c1c(C)[nH]c2c1-c1ccccc1C(=O)C2=O 58.9% [at 12.3 µM]
CC(=O)c1ccc(S(=O)(=O)N2CCN(c3nc4c(C)c(C)ccc4cc3C#N)CC2)cc1 82.5% [at 12.3 µM]
C=CCOc1ccc(/C=C2\SC(=S)N(CCC(=O)O)C2=O)cc1 60.7% [at 12.3 µM]
C=CC[n+]1c(-c2ccc(C)cc2)csc1NNC(=O)Nc1ccccc1 77.7% [at 12.3 µM]
CCOc1cc(/C=C(/C#N)c2ccc(Cl)cc2)cc(Cl)c1OCC(=O)O 58% [at 12.3 µM]
O=C(Nc1nc(-c2ccc3c(c2)OCO3)cs1)c1ccncc1 71% [at 12.3 µM]
CC1(C(=O)N/N=C/c2cc3c(cc2Br)OCO3)CC1(Br)Br (stereo unspecified) 102% [at 12.3 µM]
Cc1cc(S(=O)(=O)Nc2ccc(C(=O)NCC(c3ccco3)N3CCCC3)cc2)ccc1F (stereo unspecified) 57.1% [at 12.3 µM]
CCCCOCCCNC(=O)C[C@@H]1C[C@@]2(C(=O)OC)CCCCC=C2N(CCC2=CCCCC2)C1=O 63.6% [at 12.3 µM]
NC(=S)NN=Cc1ccc(OC(=O)COc2cc(Cl)c(Cl)cc2Cl)cn1 74.3% [at 12.3 µM]
O=C(Nc1cccn(Cc2c(Cl)cccc2Cl)c1=O)c1ccc(Cl)cc1 76.4% [at 12.3 µM]
CC[C@@]12C(=O)N(c3ccccc3)C(=O)N1[C@H](c1ccc(Br)cc1)[C@@H]1C(=O)N(C(C)(C)C)C(=O)[C@@H]12 59.8% [at 12.3 µM]
